The list is not random: actives were taken first. Their share in the collection is about 8.7%.
Sfp inh – qHTS Assay for Inhibitors of Bacillus subtilis Sfp phosphopantetheinyl transferase (PPTase); 3.5% of 310,000 active; Potency, µM, for inactives: largest response in the series, negative = inhibition, hits mostly inhibitors; AID 1490, 2009; Biochemical Sfp PPTase activity, qHTS; 4'-phosphopantetheinyl transferase ffp (Bacillus subtilis), Q9F4F7;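 also: the enzyme is Sfp with the accession as filed and its product quenches rhodamine fluorescence; 0% = enzyme reaction without inhibitor and -100% = no enzyme wells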
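Buffer: 50 mM Hepes-Na pH 7.6, 10 mM MgCl2, 0.01% Nonidet P-40, 0.01% BSA. Enzyme 15 nM, pre-exposed to compound 15 min; substrates then added and fluorescence change tracked over 30 min.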
JMJD2A Tudor inh – qHTS Assay for Inhibitors of JMJD2A-Tudor Domain; Lysine-specific demethylase 4A (Homo sapiens), O75164; AlphaScreen JMJD2A-Tudor / H3K4me3 peptide binding; Potency, µM (top dose mostly 114 µM), for the others: at the top dose activity change, negative = inhibition, usual class: inhibitors; 4.4% of 390,000 active; AID 504339, 2011; also: % is scaled to controls: 0 for no effect and ±100 for the full control effect; nearly all actives have a fitted effect of over 50% in size
12-LOX inh – Primary qHTS assay for inhibitors of human arachidonate 12S-lipoxygenase (ALOX12): Round 2; Potency, µM (highest dose often 108 µM), inactives show at the top dose activity change, negative = inhibition, hits mostly inhibitors; purified 12hLO, xylenol orange hydroperoxide absorbance; AID 1671190, 2021; 1.1% of 580,000 active; Polyunsaturated fatty acid lipoxygenase ALOX12 (Homo sapiens), P18054; also: % is scaled to controls: 0 for no effect and ±100 for the full control effect
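Purified human 12hLO (150 nM final) in 25 mM Hepes, 0.01% Triton X-100, pH 7.0 was preincubated 15 min at room temperature with compound. Then 40 uM arachidonic acid was added, 30 min. Hydroperoxide was read by Fe-XO absorbance ratio 573/405 nm.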
G9a block – qHTS Assay for Inhibitors of Histone Lysine Methyltransferase G9a. 8.8% of 350,000 active. Potency, µM (top dose mostly 102 µM), for the others: at the highest dose activity, negative = inhibition, hits mostly inhibitors. AID 504332, 2011. G9a H3K9 monomethylation, AlphaScreen, 2 h; also: % is scaled to controls: 0 for no effect and ±100 for the full control effect; nearly all actives have a fitted effect of over 75% in size
Target sequence (Q96KQ7 913-1193 limits assumed): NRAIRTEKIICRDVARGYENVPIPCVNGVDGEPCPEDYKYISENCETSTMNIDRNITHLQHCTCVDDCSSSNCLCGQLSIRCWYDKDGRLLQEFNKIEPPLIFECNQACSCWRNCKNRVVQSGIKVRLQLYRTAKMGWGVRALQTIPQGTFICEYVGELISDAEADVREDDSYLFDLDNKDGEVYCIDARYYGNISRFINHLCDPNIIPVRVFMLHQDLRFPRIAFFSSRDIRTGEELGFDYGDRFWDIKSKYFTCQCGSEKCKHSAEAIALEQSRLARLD
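Chemiluminescent proximity detection of H3K9 monomethylation, read after 10 min bead incubation in the dark. Reaction: 20 nM G9a, 500 nM biotin-H3K9 peptide, 20 uM SAM cofactor, 2 h, room temperature, following 15 min enzyme-compound preincubation.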
BAZ2B inh – qHTS Assay for Inhibitors of BAZ2B | Bromodomain adjacent to zinc finger domain protein 2B (Homo sapiens), Q9UIF8 | AlphaScreen BAZ2B-H3K14Ac peptide displacement | Potency, µM (doses to about 114 µM), inactives show top-dose activity change, negative = inhibition, usual class: inhibitors | 4.4% of 360,000 active | AID 504333, 2011; also: % is scaled to controls: 0 for no effect and ±100 for the full control effect; nearly all actives have a fitted effect of over 60% in size
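AlphaScreen displacement: compounds (up to 110uM) incubated 30 min at room temperature with a preformed 50 nM BAZ2B/50 nM biotinylated H3K14Ac peptide complex in PBS pH 7.4 with Tween-20. Donor and acceptor beads at 10 ug/mL final added, 20 min light-protected before reading.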
HP1b chromo inh – HTS for Inhibitors of HP1-beta Chromodomain Interactions with Methylated Histone Tails | Chromobox protein homolog 1 (Homo sapiens), P83916 | AlphaScreen HP1-beta / biotin-H3K9me3 peptide binding | Potency, µM (highest dose often 114 µM), for the others: at the highest dose activity change, negative = inhibition, actives largely listed as inhibitors | 0.56% of 390,000 active | AID 540317, 2011; also: nearly all actives have a fitted effect of over 70% in size
Target sequence (P83916 whole entry, looked up): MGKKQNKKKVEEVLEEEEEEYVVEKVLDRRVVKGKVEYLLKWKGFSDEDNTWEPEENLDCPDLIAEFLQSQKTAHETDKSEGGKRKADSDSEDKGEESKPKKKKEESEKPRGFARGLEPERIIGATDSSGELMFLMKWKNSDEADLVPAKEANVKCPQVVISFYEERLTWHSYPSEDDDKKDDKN
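Compound inhibition of the preformed complex between 50 nM HP1-beta and 50 nM biotinylated H3K9me3 peptide was read by AlphaScreen. Buffer was PBS pH 7.4 with 0.01% Tween-20. Incubations ran 30 min at room temperature, with 10 ug/mL donor/acceptor beads.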
* = called active by the depositor; ? = inconclusive; nt = no result given; [ ] = another dose, or the depositor's remark. Calls follow the shape of the dose curve; as a rule, active = well fitted curve in the direction sought with a large enough effect; inconclusive = small, poorly fitted or top-dose-only effect, or another doubt; inactive = no such curve, though single readings can be large; an effect the other way counts as inactive or inconclusive. Potency is read from the fitted curve at half-maximal effect.

SMILES	Sfp inh	JMJD2A Tudor inh	12-LOX inh	G9a block	BAZ2B inh	HP1b chromo inh
Cc1ccc(NC(=O)CCNC(=O)Cc2ccccc2)cc1C	nt	nt	-12%	nt	nt	nt
S=C(N/N=C1\CCCCC1C1CCCCC1)Nc1ccccc1 (stereo unspecified)	nt	nt	16µM*	nt	nt	nt
CCCCCC(/C=N/Nc1ccc(S(=O)(=O)N2CCOCC2)cc1[N+](=O)[O-])=C\c1ccccc1	5%	?	-3%	11µM*	?	?
O=C1CCC2(CNC(=O)c3cccnc3)CCCC=C2N1 (stereo unspecified)	nt	nt	70%	nt	nt	nt
CN(CCCNC(=O)C1CCC(=O)N1Cc1ccc(F)cc1)c1ccccc1 (stereo unspecified)	23%	-24%	-26%	79µM*	-5%	14%
Cc1noc2c(NCCN(C)C)cc(-c3cccc(C(F)(F)F)c3)nc12	nt	nt	14%[176 µM]	nt	nt	nt
CC(C)c1ccc(C(=O)O)s1	nt	nt	-2%	nt	nt	nt
CCN1CCN(CC(=O)c2ccc(OC)cc2)CC1	22%	-9%	-3%	45µM*	-5%	59%
CCc1cc(C(=O)NNC(=S)NC)cs1	nt	nt	-2%	nt	nt	nt
CC(C)(C)c1cc(-c2csc(Nc3ccccc3)[n+]2Cc2ccc(C(=O)O)cc2)cc(C(C)(C)C)c1O	14%	40µM*	nt	40µM*	40µM*	45µM*
CC(C)C[C@@H](CN)NC(=O)c1nc[nH]c1C(=O)N[C@@H](Cc1ccccc1)C(=O)CNC[C@H](C)NC(=O)c1nc[nH]c1C(=O)N[C@@H](CC(=O)O)C(=O)O	nt	?	19%	nt	nt	63%
COc1cccc(-c2cn3nc(C)c(C)nc3n2)c1	?	-17%	45%	20µM*	12%	49%
C/C(=C\c1ccccc1)CN(C)CCN(C)C	9%	nt	nt	56µM*	-2%	nt
CC(=O)N(c1ccc2oc(=O)sc2c1)S(=O)(=O)c1ccc(C(=O)O)cc1	56µM*	-24%	-5%	18µM*	-15%	11%
NC1(C(=O)O)CCc2cc(P(=O)(O)O)ccc21 (stereo unspecified)	56µM*	nt	-1%	-2%[59 µM]	nt	nt
Cc1ccc(/C(O)=C2\C(=O)C(=O)NC2c2ccc(Br)cc2)cc1 (stereo unspecified)	nt	nt	-60%	nt	nt	nt
C#CCOCCOCCOCCNc1nc(OC)nc(N2CCN(C(=O)[C@H](CCCCN)n3cc(C(N)CO)nn3)CC2)n1 (stereo partly specified)	-6%	nt	nt	-20%[12.7 µM]	?	nt
O=C(CNC1CCCCCC1)Nc1ccccc1N1CCCCC1	?	1.4µM*	?	?	?	?
CC(C(=O)O)n1nnc2ccccc21 (stereo unspecified)	-1%	-12%	-3%	nt	6%	13%
COc1cc([N+](=O)[O-])c(N2CCOCC2)c([N+](=O)[O-])c1OC	-17%	-22%	0%	?	?	0%
CCc1c(C)nc2cc(-c3ccc(OC)c(OC)c3)nn2c1N1CCC(C)CC1	4%	-20%	-2%	16%	-22%[57.1 µM]	33%
Cc1csc(NC(=O)c2[nH]c3c(c2C)C(=O)CC(C)(C)C3)n1	nt	nt	30%	nt	nt	nt
Clc1ccc2c(N/N=C/c3cccnc3)ccnc2c1	50µM*	-20%	17%	-8%	-3%	4%
COc1ccc(-c2ocnc2C(=O)NCc2cc(OC)c(OC)c(OC)c2)cc1	nt	nt	10%	nt	nt	nt
CC(C)NC(=O)CSc1ncc(-c2ccc(F)cc2)o1	nt	nt	-4%	nt	nt	nt
O=C(NCC1CCOCC1)Nc1cc(F)c(F)c(F)c1	nt	nt	1%	nt	nt	nt

Screens: PubChem BioAssay, National Center for Advancing Translational Sciences (NCATS)
